Results filed as inconclusive are left out. Unmarked numbers belong to inactive results. Calls of active or inactive are those of the source. Calls follow the shape of the dose curve; as a rule, active = well fitted inhibition curve with a large enough effect; inconclusive = small, poorly fitted or top-dose-only effect, or effect the other way; inactive = flat fitted curve, though single readings scatter.
The molecules below were run against Ubiquitin carboxyl-terminal hydrolase 2 (Homo sapiens) (UniProt O75604) (assay: Ub-rhodamine 110 based assay for inhibitors Ubiquitin-specific Protease USP2a). Settings: USP2a Ub-rhodamine110 cleavage, fluorescence; series mostly up to 38.3 µM; activity change, negative = inhibition: at the top concentration.
Chain of Ubiquitin carboxyl-terminal hydrolase 2 (Homo sapiens) (O75604 whole entry, looked up): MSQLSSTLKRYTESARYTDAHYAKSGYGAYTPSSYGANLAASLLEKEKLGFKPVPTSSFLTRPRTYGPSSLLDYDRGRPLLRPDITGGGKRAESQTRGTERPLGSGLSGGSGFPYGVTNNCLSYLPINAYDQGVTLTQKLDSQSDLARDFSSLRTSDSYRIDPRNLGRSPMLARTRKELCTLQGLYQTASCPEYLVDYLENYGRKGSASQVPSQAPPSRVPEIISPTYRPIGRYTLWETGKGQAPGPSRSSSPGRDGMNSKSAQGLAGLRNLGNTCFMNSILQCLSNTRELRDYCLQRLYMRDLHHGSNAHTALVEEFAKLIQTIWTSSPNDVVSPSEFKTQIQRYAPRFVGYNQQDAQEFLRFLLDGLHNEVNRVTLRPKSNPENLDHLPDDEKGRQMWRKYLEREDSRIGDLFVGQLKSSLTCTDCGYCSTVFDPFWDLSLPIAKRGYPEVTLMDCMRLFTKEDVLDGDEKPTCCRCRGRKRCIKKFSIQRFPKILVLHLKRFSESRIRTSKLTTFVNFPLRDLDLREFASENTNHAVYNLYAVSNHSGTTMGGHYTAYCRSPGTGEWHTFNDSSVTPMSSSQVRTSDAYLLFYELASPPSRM
Procedure, shortened: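 Kinetic fluorescence (485/531 nm) read each minute over 7 min after adding Ub-Rhod110 (150 nM final) to USP2a (5 nM final). The enzyme had 30 min RT exposure to compounds beforehand in Tris pH 8.0 buffer with CaCl2, CHAPS and beta-ME.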
% is scaled to controls: 0 for no effect and ±100 for the full control effect; potency is read from the fitted curve at half-maximal effect.
Also: nearly all actives have a fitted effect of over 50% in size.

| Compound | activity change, negative = inhibition | Potency |
| --- | --- | --- |
| Cc1onc(-c2ccccc2)c1C(=O)N1CCN(C)CC1 | -5.26% | – |
| Cc1c2c(=O)n(-c3nc4ccccc4s3)nc-2cc(O)n1Cc1ccccc1 | – | 6.31 µM (active) |
| CC(C)c1ccc(Nc2nnc(SCC(=O)c3nnc(-c4ccccc4)o3)s2)cc1 | – | 2.82 µM (active) |
| CSc1ccc(NC(=O)CSc2nc3[nH]c(=O)cc(O)c3s2)cc1 | – | 5.62 µM (active) |
| C=CC[C@H](CC(=O)N(CCO)Cc1ccccc1)C(=O)N[C@H](C)COC(=O)[C@@H](CC=C)CC(=O)OC(C)(C)C | -0.111% | – |
| CC1=C(C(=O)OC(C)C)C(C)C(C(=O)OC(C)C)=C(C)N1 | -4.29% | – |
| O=C1CC(Nc2ccc(N3CCOCC3)cc2)C(=O)N1c1cccc(C(F)(F)F)c1 (centres undefined) | -18.5% | – |
| O=C(Nc1nnc(SCCC2OCCO2)s1)C1CC(=O)N(c2ccc(F)cc2)C1 (centres undefined) | – | 7.94 µM (active) |
| CCn1nc(C(=O)N[C@@H](CCSC)c2nc3ccccc3[nH]2)c2ccccc2c1=O | -8.19% | – |
| Cc1ccc([C@@H]2CC=C(C(=O)O)[C@H](c3ccc(C(C)(C)C)cc3)N2S(=O)(=O)c2ccc(C)cc2)cc1 | – | 10 µM (active) |
| CCOc1ccc2[nH]c(=O)c(CN(CCc3ccccc3)C(=O)c3cnccn3)cc2c1 | -0.958% | – |
| C#CCOCCOCCOCCNc1nc(N2CCN(C(=O)CCCCCCCCCCNC(=O)[C@H]([C@@H](C)CC)n3cc(CCCCCN)nn3)CC2)nc(N2CCN(C(=O)CCCCCCCCCCNC(=O)[C@H](CCCCN)n3cc(CCCC(=O)O)nn3)CC2)n1 | -15.2% | – |
| COc1ccc2[nH]c(=O)c(CN(C)C(=O)C3CCCCC3)cc2c1 | -4.5% | – |
| CC(=O)c1cccc(NC(=O)C(C)OC(=O)c2cc(=O)[nH]c3ccccc23)c1 (centres undefined) | -17% | – |
| Cc1cc(Cl)ccc1NC(=S)NCCCN1CCCC1=O | 3.42% | – |
| CCOC(=O)N1CCN(C(=O)CN(c2cccc(C)c2)S(=O)(=O)c2ccccc2)CC1 | 2.09% | – |
| CC1Cc2ccccc2N1C(=O)Cn1c(=O)oc2cc(S(=O)(=O)NC3CCCC3)ccc21 (centres undefined) | -25.2% | – |
| CCc1c(O)nc(SCC(=O)Nc2ccccc2OC)[nH]c1=O | -2.13% | – |
| CC(=O)Nc1ccc(NC(=O)C2CCCN(S(=O)(=O)c3ccc(Cl)cc3)C2)cc1 (centres undefined) | -9.2% | – |
| COc1cccc(-c2csc3nnc(SCC(=O)NCc4cccs4)n23)c1 | -10.5% | – |

| Compound | activity change, negative = inhibition | Potency |
| --- | --- | --- |
| CC1(C)Cc2c(C#N)c(N3CCN(C(=O)c4ccco4)CC3)nc(-c3ccco3)c2CS1 | – | 8.91 µM (active) |
| Cc1cc(C(=O)NCc2ccco2)on1 | -27.9% | – |
| CN(C)S(=O)(=O)c1ccc(C(=O)NCCN=C2NS(=O)(=O)c3ccccc32)cc1 | -8.45% | – |
| COc1ccc(C2CC(=O)N3CN(c4ccccc4F)CSC3=C2C#N)cc1OC (centres undefined) | -18.7% | – |
| CN1CCN(Cc2c(O)ccc3c(=O)c(Oc4ccccc4Cl)c(C(F)(F)F)oc23)CC1 | 3.93% | – |
| Cc1ccc2[nH]c(=O)c(COC(=O)c3ccccn3)cc2c1 | -8.08% | – |
| O=C(COc1ccccc1)Nc1nnc(-c2ccc(Cl)s2)o1 | -14% | – |
| Cc1cccc(NC(=S)NCc2ccc3c(c2)cc(C)n3C)c1C | -9.94% | – |
| O=C(/C=C1\NC2(CCCC2)Cc2ccccc21)C(=O)N/N=C/c1ccc(O)c(O)c1 | – | 7.94 µM (active) |
| c1ccc(Nc2c3c(nc4ncnn24)CCC3)cc1 | -0.0764% | – |
| CC1=NN(c2ccc(C)cc2)C(=O)/C1=C/c1ccc(-c2cc([N+](=O)[O-])ccc2O)o1 | – | 10 µM (active) |
| COc1cccc(NC(=O)CSc2nncn2-c2ccccn2)c1 | -6.25% | – |
| COc1cc2c(C(=O)N3CCN(c4cccc(Cl)c4)CC3)cn(CC(C)C)c(=O)c2cc1OC | 2.04% | – |
| C=CCn1c(NCc2cc(C)ccc2O)nc2ccccc21 | -5.84% | – |
| Cc1ccc(C(=O)C(=S)N2CCOCC2)cc1 | 7.4% | – |
| CC1CCCC(N2CCN(C(=O)c3cccc(F)c3)CC2)C1 (centres undefined) | -6.05% | – |
| Cc1noc(/C=C/NCc2cccnc2)c1S(=O)(=O)N(C)CC(=O)N1CCc2ccccc21 | -11.3% | – |
| C#CCOCCOCCOCCNc1nc(N2CCN(C(=O)CCCCCCCCCCNC(=O)Cn3cc(C[C@@H](C)O)nn3)CC2)nc(N2CCN(C(=O)CCCCCCCCCCNC(=O)[C@@H]([C@H](C)CC)n3cc(CCCCCN)nn3)CC2)n1 | -28.3% | – |
| CC(C)(C)CC(C)(C)NCC(=O)Nc1c2c(nc3ccccc13)CCC2 | -5.64% | – |

From PubChem BioAssay AID493170 (National Center for Advancing Translational Sciences (NCATS), 2011)
